This passage reports growth results from PubChem BioAssay (NCI).

This is part of a sample that, as a whole, favours compounds with a hit. Of some 83,000 tested, about 20% had one in any assay.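 Percent growth is the endpoint: 0 to 100 indicates growth inhibition (40 means 60% inhibition), 0 means no net growth, and negative values indicate cell death.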 Values without a mark were called inactive. Activity calls are given as the source filed them. The calls were made as follows: active = growth percent below 10; inactive = the rest.

Some test systems named below: DU-145 prostate; K-562 leukemia; MALME-3M melanoma; MDA-MB-231 breast; RXF 393 renal; SF-268 CNS; SF-295 CNS; SF-539 CNS; UACC-257 melanoma; M14 melanoma; HCT-15 colon; HT29 colon; SNB-75 CNS; SNB-19 CNS; U251 CNS; PC-3 prostate; SK-MEL-5 melanoma; UACC-62 melanoma; LOX IMVI melanoma; SK-MEL-28 melanoma.
Common to all, as to assay: NCI-60 one-dose screen, 48 h (100 = growth as untreated, 0 = no growth, -100 = all killed)
Holding throughout (settings): 10 µM unless noted

With `O=C(Nc1nc(-c2ccc(Cl)cc2)nc2c1sc(=S)n2-c1ccccc1)C(F)(F)F`, the growth with DU-145 prostate is 37.5%; with K-562 leukemia, 57.2%; in the test with MALME-3M melanoma, 21.2%; in the test on MDA-MB-231 breast it was 37.5%; with RXF 393 renal, 29%; in the test with SF-268 CNS it was 36.1%. In addition, the growth in the test with SF-295 CNS was 7.16% (active); in the test on SF-539 CNS it was 8.63% (active); in the test on UACC-257 melanoma it was 51.1%; with M14 melanoma it was 40.3%; with HCT-15 colon it was 54.9%; in the test on HT29 colon, 17.5%. Also, the growth in the test with SNB-75 CNS is -44.1% (active); in the test with SNB-19 CNS it was 61.5%; in the test on U251 CNS, 8.47% (active); with PC-3 prostate, 38.6%; in the test on SK-MEL-5 melanoma, 64.9%; with UACC-62 melanoma, 21.1%. Besides, the growth in the test on LOX IMVI melanoma was -20.4% (active); in the test with SK-MEL-28 melanoma, 78.9%.
For the molecule `CCOc1ccccc1Cn1ccnc1CCc1c(Cl)c(O)cc(O)c1C(=O)OC`, the growth was 104% in the test on DU-145 prostate; 94.7% in the test with K-562 leukemia; 91.8% in the test with MALME-3M melanoma; 96.7% in the test on MDA-MB-231 breast; 108% with RXF 393 renal; 102% in the test with SF-268 CNS. For the same molecule, the growth in the test on SF-295 CNS was 95.2%; with SF-539 CNS, 103%; in the test with UACC-257 melanoma it was 93.7%; in the test with M14 melanoma, 95.2%; with HCT-15 colon, 104%; with HT29 colon, 94.8%. Moreover, the growth in the test on SNB-75 CNS is 88.2%; in the test with SNB-19 CNS it was 92.4%; in the test with U251 CNS it was 97.5%; in the test with PC-3 prostate, 86.9%; in the test on SK-MEL-5 melanoma it was 94.6%; in the test with UACC-62 melanoma, 92.1%. The results for the growth in the test with LOX IMVI melanoma and in the test with SK-MEL-28 melanoma were 89.2% and 96.6%, respectively.
For `CCOC(=O)c1cc2c(n1C)-c1nc(NC(C)=O)sc1CCC2`, the growth is 94.3% with DU-145 prostate; 96.6% in the test with K-562 leukemia; 108% in the test with MALME-3M melanoma; 55.1% in the test on MDA-MB-231 breast; 83.1% in the test with RXF 393 renal; 77.4% in the test on SF-268 CNS. The growth in the test with SF-295 CNS is 84.1%; in the test with SF-539 CNS it was 83.2%; in the test on UACC-257 melanoma, 67.8%; with M14 melanoma it was 89.1%; in the test on HCT-15 colon, 88.3%; in the test with HT29 colon, 88%. Moreover, the growth in the test with SNB-75 CNS is 71.4%; with SNB-19 CNS, 83.6%; in the test on U251 CNS it was 78.2%; with PC-3 prostate, 51%; in the test on SK-MEL-5 melanoma it was 80.4%; with UACC-62 melanoma, 69.5%. The growth was 79.6% in the test with LOX IMVI melanoma and 107% in the test with SK-MEL-28 melanoma.
With `CCOCCNC1=C(Cl)C(=O)c2ccccc2C1=O`, the growth with DU-145 prostate is 76.3%; in the test with K-562 leukemia, 91.8%; in the test on MALME-3M melanoma it was 106%; with MDA-MB-231 breast, 116%; with RXF 393 renal, 123%; in the test on SF-268 CNS it was 101%. The growth in the test on SF-295 CNS is 95.1%; in the test with SF-539 CNS, 121%; with UACC-257 melanoma it was 98.2%; in the test with M14 melanoma, 110%; with HCT-15 colon, 95%; in the test on HT29 colon, 107%. Further, the growth in the test with SNB-75 CNS is 57.9%; with SNB-19 CNS, 111%; with U251 CNS, 100%; in the test with PC-3 prostate, 92.6%; with SK-MEL-5 melanoma it was 67.2%; with UACC-62 melanoma it was 101%. Also, the growth in the test with LOX IMVI melanoma was 70.6%; in the test with SK-MEL-28 melanoma, 117%.
For `Oc1c(Br)cc(Br)c2ccc(Cn3cc(-c4ccccc4C(F)(F)F)nn3)nc12`, the growth in the test on DU-145 prostate was 86%; with K-562 leukemia it was 4.64% (active); with MALME-3M melanoma, 89.6%; in the test with MDA-MB-231 breast, 109%; in the test with RXF 393 renal, 60.1%; with SF-268 CNS, 94.1%. Moreover, the growth was 104% with SF-295 CNS; 97.3% with SF-539 CNS; 79% in the test on UACC-257 melanoma; 94.6% in the test on M14 melanoma; 62.7% in the test with HCT-15 colon; 107% with HT29 colon. The growth in the test with SNB-75 CNS was 80.8%; in the test on SNB-19 CNS, 94.3%; in the test on U251 CNS it was 106%; in the test with PC-3 prostate, 104%; with SK-MEL-5 melanoma it was 103%; with UACC-62 melanoma it was 95.5%. The growth in the test with LOX IMVI melanoma was 77.2%; in the test with SK-MEL-28 melanoma, 96.9%.
As for `O=C1/C(=C/c2ccc([N+](=O)[O-])cc2)COc2ccc(O)cc21`, the growth was 92.6% in the test with DU-145 prostate; 11.2% in the test on K-562 leukemia; 96.1% in the test on MALME-3M melanoma; 80.8% in the test on MDA-MB-231 breast; 98.9% with RXF 393 renal; 84% with SF-268 CNS. Moreover, the growth was 98.6% in the test with SF-295 CNS; 94.5% with SF-539 CNS; 106% in the test on UACC-257 melanoma; 88.2% in the test with M14 melanoma; 28.3% with HCT-15 colon; 4.43% (active) with HT29 colon. The growth is 83.4% in the test on SNB-75 CNS; 91.4% in the test with SNB-19 CNS; 66.1% with U251 CNS; 88.3% in the test on PC-3 prostate; 94% in the test with SK-MEL-5 melanoma; 76.3% in the test with UACC-62 melanoma. Moreover, the growth in the test on LOX IMVI melanoma is 1.76% (active); in the test on SK-MEL-28 melanoma, 108%.
For `CCN(CC)CC(O)COc1c(Br)c(Br)c(Br)c2c1OC(C)(C)C2` (stereo not given), the growth is 117% with DU-145 prostate; 23.9% with K-562 leukemia; -30.1% (active) in the test on MALME-3M melanoma; 44.7% in the test on MDA-MB-231 breast; 99.4% with RXF 393 renal; 83% with SF-268 CNS. Further, the growth in the test on SF-295 CNS was 1.69% (active); with SF-539 CNS it was 108%; with UACC-257 melanoma it was 140%; in the test on M14 melanoma, 41.3%; in the test on HCT-15 colon it was 97.3%; in the test with HT29 colon, 18.9%. The growth was 91.3% in the test with SNB-75 CNS; 73.4% in the test with SNB-19 CNS; 85.6% in the test on U251 CNS; 78.1% with PC-3 prostate; -78.9% (active) with SK-MEL-5 melanoma; -43.7% (active) in the test with UACC-62 melanoma. The growth in the test with LOX IMVI melanoma is 52.9%; in the test on SK-MEL-28 melanoma, 64%.
For the molecule `CCOC(=O)C#Cc1c(C(=O)OCC)nnn1Cc1ccc([N+](=O)[O-])cc1`, the growth with DU-145 prostate is 10.4%; with K-562 leukemia it was 4.56% (active); in the test with MALME-3M melanoma, 53.8%; with MDA-MB-231 breast, 83.1%; in the test with RXF 393 renal it was -58.4% (active); with SF-268 CNS, 87.4%. In addition, the growth is 99.8% in the test with SF-295 CNS; 47.3% in the test with SF-539 CNS; 42% in the test with UACC-257 melanoma; 43.8% with M14 melanoma; -20% (active) with HCT-15 colon; 7.68% (active) in the test with HT29 colon. Besides, the growth was 65.3% in the test on SNB-75 CNS; 87.9% in the test with SNB-19 CNS; 96.5% in the test with U251 CNS; 72.7% with PC-3 prostate; 93.2% in the test on SK-MEL-5 melanoma; 76% with UACC-62 melanoma. Further, the growth with LOX IMVI melanoma is -0.0172% (active); in the test on SK-MEL-28 melanoma it was 87%.
